Activity calls are given as the source filed them.
Experiments:
[1] = E. coli DRC41 culture turbidity changes, primary screen, E. coli filamentation inducer project, strain DRC41, OD650, 48 h (AID 1152);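 further: E. coli MC1000 strain DRC41 lacking acrAB efflux pump and sulA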; details: E. coli DRC41 (acrAB sulA), higher = more signal, called active from +8 up or from −8 down
[2] = small-molecule binders of probe aLefty1, primary screen, biochemical, small-molecule microarray, 635/667 nm fluorescence (AID 1153); details: higher = more signal;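 further: score merges spot fluorescence with signal-to-noise ratio from the scanned slide images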
[3] = PSAC antagonists in infected red cells, primary screen, cell-based, P. falciparum Indochina, OD700, 1 h (AID 1154); details: P. falciparum Indochina infected RBC osmotic lysis, higher = more signal, called active from +8 up or from −8 down
[4] = PSAC antagonists in infected red cells, primary screen, cell-based, P. falciparum Indochina, OD700, 2 h (AID 1155);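 further: lysis reports solute entry through the parasite surface anion channel PSAC; channel blockers reduce lysis of infected cells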; details: P. falciparum Indochina infected erythrocytes, osmotic lysis OD700; higher = more signal, called active from +8 up or from −8 down
[5] = osmotic lysis modulators in infected erythrocytes, primary screen, PSAC antagonist project, cell-based, P. falciparum Indochina, OD700, 3 h (AID 1156); details: higher = more signal, called active from +8 up or from −8 down
[6] = PSAC antagonists in infected red cells, primary screen, cell-based, P. falciparum Indochina, OD700, 18 h (AID 1157); details: P. falciparum Indochina infected erythrocytes, osmotic lysis OD700, 18 h; higher = more signal, called active from +8 up or from −8 down
[7] = modulators of S6 phosphorylation in cells, primary screen, cell-based, A549, cytoblot, luminescence, serum-stimulated (AID 1158); details: A549 phospho-S6 cytoblot, 5 h, higher = more signal;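 further: serum-stimulated A549 lung adenocarcinoma cells; signal is phosphorylated S6 detected by cytoblot immunostaining with HRP secondary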
[8] = target: NADPH oxidase 2 (Homo sapiens) (UniProt P04839); test: NOX2-dependent H2O2 signal modulators, primary screen, NOX inhibitor project, cell-based, HEK293-NOX2, PMA-stimulated, Amplex Red fluorescence (AID 1159); details: 45 min, higher = more signal, called active from +8 up or from −8 down; further: test concentration not given here
[9] = target: NADPH oxidase 4 (Homo sapiens) (UniProt Q9NPH5); test: NOX4-dependent H2O2 signal modulators, primary screen, NOX inhibitor project, cell-based, HEK293-NOX4, tetracycline-induced, Amplex Red fluorescence (AID 1160); details: 45 min, higher = more signal, called active from +8 up or from −8 down
[10] = target: NADPH oxidase 5 (Homo sapiens) (UniProt Q96PH1); test: NOX5-dependent H2O2 signal modulators, primary screen, NOX inhibitor project, cell-based, HEK293-NOX5, Amplex Red fluorescence (AID 1161); details: HEK293-NOX5, ionomycin, 45 min, higher = more signal
NADPH oxidase 5 (Homo sapiens), sequence (Q96PH1 whole entry, looked up): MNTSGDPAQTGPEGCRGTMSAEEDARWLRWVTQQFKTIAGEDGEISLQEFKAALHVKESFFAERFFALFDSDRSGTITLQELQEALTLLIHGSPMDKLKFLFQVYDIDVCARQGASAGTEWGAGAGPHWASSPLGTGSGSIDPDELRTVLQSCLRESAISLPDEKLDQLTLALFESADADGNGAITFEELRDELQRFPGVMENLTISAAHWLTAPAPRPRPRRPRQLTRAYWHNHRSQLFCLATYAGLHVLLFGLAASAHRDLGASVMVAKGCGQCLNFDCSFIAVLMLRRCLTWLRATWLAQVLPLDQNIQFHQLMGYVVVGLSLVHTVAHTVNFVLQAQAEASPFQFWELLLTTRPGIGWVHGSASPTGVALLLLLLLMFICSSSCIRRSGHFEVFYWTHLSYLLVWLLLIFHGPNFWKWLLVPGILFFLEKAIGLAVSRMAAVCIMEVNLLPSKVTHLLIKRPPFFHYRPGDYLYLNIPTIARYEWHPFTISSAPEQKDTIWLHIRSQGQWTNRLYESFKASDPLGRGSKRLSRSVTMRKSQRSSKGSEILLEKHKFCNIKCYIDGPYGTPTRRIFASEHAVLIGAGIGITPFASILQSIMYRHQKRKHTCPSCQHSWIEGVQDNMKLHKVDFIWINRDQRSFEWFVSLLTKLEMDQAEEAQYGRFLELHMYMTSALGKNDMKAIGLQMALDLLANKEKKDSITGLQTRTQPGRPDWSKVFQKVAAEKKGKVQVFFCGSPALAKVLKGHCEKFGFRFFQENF

NADPH oxidase 2 (Homo sapiens), sequence (P04839 whole entry, looked up): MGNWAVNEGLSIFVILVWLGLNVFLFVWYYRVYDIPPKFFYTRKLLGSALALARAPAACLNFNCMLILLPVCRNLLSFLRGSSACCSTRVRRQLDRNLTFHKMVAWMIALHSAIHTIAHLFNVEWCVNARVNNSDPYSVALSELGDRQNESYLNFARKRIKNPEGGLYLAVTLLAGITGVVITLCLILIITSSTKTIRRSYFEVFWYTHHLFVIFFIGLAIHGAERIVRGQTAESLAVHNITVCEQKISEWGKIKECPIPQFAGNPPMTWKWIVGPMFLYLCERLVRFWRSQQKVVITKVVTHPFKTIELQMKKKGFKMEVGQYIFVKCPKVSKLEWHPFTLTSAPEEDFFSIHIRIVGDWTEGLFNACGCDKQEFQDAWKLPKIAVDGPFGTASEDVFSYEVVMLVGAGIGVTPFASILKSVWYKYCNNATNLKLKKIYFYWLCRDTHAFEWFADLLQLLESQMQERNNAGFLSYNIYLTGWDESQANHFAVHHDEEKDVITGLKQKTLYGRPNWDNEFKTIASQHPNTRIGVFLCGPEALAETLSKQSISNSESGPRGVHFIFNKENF
NADPH oxidase 4 (Homo sapiens), sequence (Q9NPH5 whole entry, looked up): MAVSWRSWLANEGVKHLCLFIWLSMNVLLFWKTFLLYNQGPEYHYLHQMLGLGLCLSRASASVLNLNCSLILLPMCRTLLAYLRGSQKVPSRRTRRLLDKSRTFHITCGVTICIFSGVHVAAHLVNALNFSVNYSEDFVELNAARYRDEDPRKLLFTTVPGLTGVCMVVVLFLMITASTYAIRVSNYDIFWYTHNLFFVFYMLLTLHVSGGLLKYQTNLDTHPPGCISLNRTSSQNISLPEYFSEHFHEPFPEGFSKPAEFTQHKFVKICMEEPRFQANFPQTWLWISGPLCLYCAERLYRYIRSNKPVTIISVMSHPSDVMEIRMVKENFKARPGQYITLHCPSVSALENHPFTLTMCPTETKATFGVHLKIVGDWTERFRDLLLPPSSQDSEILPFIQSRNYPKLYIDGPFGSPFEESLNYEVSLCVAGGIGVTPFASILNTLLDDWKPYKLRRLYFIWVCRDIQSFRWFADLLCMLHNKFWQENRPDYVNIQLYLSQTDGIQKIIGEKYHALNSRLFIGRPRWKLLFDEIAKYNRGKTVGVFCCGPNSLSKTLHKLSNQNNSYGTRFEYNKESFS

Structure (SMILES)	z-score [1]	composite z-score [2]	z-score [3]	z-score [4]	z-score [5]	z-score [6]	z-score [7]	z-score [8]	z-score [9]	z-score [10]
C[C@H]1C2[C@H](Cc3ccccc3)NC(=O)[C@]23C(=O)NCC(=O)N2CCC[C@H]2C(=O)NC/C=C/CCC/C=C/C3[C@@H]2O[C@]12C (stereo not given in full)	1.38 (inactive)	-0.103	1.44 (inactive)	-0.0812 (inactive)	0.391 (inactive)	0.133 (inactive)	0.781	1.61 (inactive)	-0.66 (inactive)	1.88
NCCCCCCNC(=O)[C@H]1C[C@H]2C(=O)N[C@@H](Cc3ccccc3)C(=O)N2[C@H]1c1cccc(OCCO)c1	0.921 (inactive)	-0.141	5 (inactive)	0.944 (inactive)	2.3 (inactive)	0.472 (inactive)	-0.147	0.997 (inactive)	0.736 (inactive)	0.392
CC(=O)Nc1cc(Br)ccc1C(=O)NCc1ccccc1	-0.813 (inactive)	-0.0929	3.88 (inactive)	0.423 (inactive)	0.0319 (inactive)	0.229 (inactive)	-0.283	-0.714 (inactive)	-0.427 (inactive)	-0.393
CCCCC(=C=CC[C@@H](O)c1cccc(OCCO)c1)C[C@@H](O)c1ccccn1	0.158 (inactive)	-0.147	14 (active)	1.33 (inactive)	0.375 (inactive)	0.504 (inactive)	-0.0848	-1.68 (inactive)	-0.544 (inactive)	-1.46
COC(=O)[C@@]1(Cc2ccc(F)cc2)[C@H]2c3cc(C(=O)N(C)C)n(Cc4cc(C)n(C)n4)c3C[C@H]2CN1C(=O)c1ccccc1	-1.48 (inactive)	0.0576	0.797 (inactive)	0.364 (inactive)	0.0419 (inactive)	0.495 (inactive)	-0.438	0.743 (inactive)	-0.354 (inactive)	-0.329
CC(CO)N1C(=O)[C@@H]2C3C(=O)OCCC/C=C\[C@H]3OC23C=CCN(CCN2CCOCC2)C(=O)[C@@H]13 (stereo not given in full)	0.253 (inactive)	-0.348	0.901 (inactive)	0.0448 (inactive)	1.7 (inactive)	0.01 (inactive)	0.0058	0.238 (inactive)	-0.398 (inactive)	1.05
O=C1C2C=CC(C(O)c3c(F)cccc3Cl)N(Nc3ccccc3F)C2C(=O)N1c1ccccc1 (stereo not given)	-0.775 (inactive)	0.19	6.75 (inactive)	1.57 (inactive)	0.303 (inactive)	1.1 (inactive)	-0.514	-1.43 (inactive)	-4.43 (inactive)	-2.84
O=C1[C@H]2C=C(I)[C@H](C[C@@H]2OCCCCO)[C@@]12CO2	-0.989 (inactive)	0.0437	1.01 (inactive)	-0.171 (inactive)	0.282 (inactive)	-0.039 (inactive)	0.764	-0.0538 (inactive)	0.491 (inactive)	-0.584
C=CCN1C(=O)[C@]2(O[C@H](CCO)[C@@H]([Si](C)(C)c3ccc(OC)cc3)[C@@H]2C)c2cc(N(C=O)c3ccccc3)ccc21	0.35 (inactive)	0.0774	9.23 (active)	3.66 (inactive)	-0.452 (inactive)	2.29 (inactive)	1.53	0.474 (inactive)	0.446 (inactive)	0.327
COCCOC(=O)N1C(=O)[C@@]2(c3cc(C#CC4(O)CCCCCC4)ccc31)[C@H](c1ccccc1OCCO)N1[C@H](c3ccccc3)[C@H](c3ccccc3)OC(=O)[C@H]1[C@@H]2C(=O)N1CCc2cc(OC)c(OC)cc2C1	0.109 (inactive)	0.379	2.53 (inactive)	0.888 (inactive)	0.467 (inactive)	0.773 (inactive)	0.495	1.25 (inactive)	0.534 (inactive)	1.82
COc1ccc([C@H]2OC[C@@H]3CCC(=O)N32)cc1	0.0137 (inactive)	0.0868	0.4 (inactive)	0.698 (inactive)	-0.297 (inactive)	0.48 (inactive)	0.0166	0.982 (inactive)	0.342 (inactive)	-0.0609
COc1cc2c(cc1O)C=[N+](Cc1cc3c(cc1Br)OCO3)CC2	-0.167 (inactive)	-0.237	3 (inactive)	0.472 (inactive)	2.26 (inactive)	0.154 (inactive)	-0.273	-3.59 (inactive)	-2.72 (inactive)	-3.37
COC(=O)[C@@]1(Cc2ccccc2)[C@H]2c3cc(C(=O)N4CCCC4)n(Cc4ccc(O)c(OC)c4)c3C[C@H]2CN1C(=O)c1ccccc1	-1.64 (inactive)	0.0147	3.85 (inactive)	0.496 (inactive)	0.393 (inactive)	0.618 (inactive)	-0.347	-2.57 (inactive)	-6.07 (inactive)	-3.82
O=c1cccc(-c2ccccc2Cl)o1	-0.685 (inactive)	-0.456	0.298 (inactive)	0.585 (inactive)	-0.187 (inactive)	0.414 (inactive)	-0.767	0.182 (inactive)	-0.914 (inactive)	0.863
O=C1O[C@@H](c2ccccc2)[C@@H](c2ccccc2)N2[C@@H](c3ccccc3OCCO)[C@]3(C(=O)Nc4ccc(C#CC5(O)CCCCCC5)cc43)[C@@H](C(=O)N3CCN(c4ncccn4)CC3)[C@H]12	0.691 (inactive)	-0.0141	1.89 (inactive)	1.66 (inactive)	2.21 (inactive)	1.18 (inactive)	-0.451	0.814 (inactive)	0.343 (inactive)	1.93
COCCCNC(=O)[C@]1(Cc2ccccc2)N=C(c2ccc(OCCCO)cc2)O[C@@H]1c1ccccc1CN=[N+]=[N-]	1.41 (inactive)	0.401	27.1 (active)	18.1 (active)	1.44 (inactive)	2.62 (inactive)	2.35	-0.158 (inactive)	1.26 (inactive)	2.44
CCCCC(=C=CC[C@@H](O)c1ccc(CO)o1)CCO	0.702 (inactive)	0.459	2.3 (inactive)	0.631 (inactive)	0.399 (inactive)	0.208 (inactive)	0.126	2.35 (inactive)	1.49 (inactive)	1.3
CCCCCCCCCCC(O)C1C=CC2C(=O)NC(=O)C2N1Nc1ccc(Cl)cc1Cl (stereo not given)	-2.32 (inactive)	0.335	4.61 (inactive)	2.51 (inactive)	-1.75 (inactive)	1.78 (inactive)	-0.428	0.684 (inactive)	-1.86 (inactive)	-0.838
[N-]=[N+]=Nc1ccccc1C[C@@]1(C(=O)N2CCCCC2)N=C(c2ccc(OCCCO)cc2)O[C@@H]1c1ccccc1N=[N+]=[N-]	0.0693 (inactive)	0.926	31.8 (active)	29.5 (active)	2.52 (inactive)	3.95 (inactive)	0.0562	0.0863 (inactive)	-0.141 (inactive)	-0.801
C#CCN(C/C=C/c1ccccc1)[C@H](CO)c1ccccc1	-1.3 (inactive)	-0.241	6.86 (inactive)	0.893 (inactive)	0.0025 (inactive)	0.305 (inactive)	-0.617	0.403 (inactive)	0.04 (inactive)	-3.98
COC(=O)C(CC#Cc1ccc2c(c1)[C@]1(C(=O)N2)[C@H](c2ccc(O)cc2)N2[C@H](c3ccccc3)[C@H](c3ccccc3)OC(=O)[C@H]2[C@@H]1C(=O)N1CCN(c2ncccn2)CC1)C(=O)OC	0.347 (inactive)	0.027	5.42 (inactive)	0.658 (inactive)	1.93 (inactive)	0.515 (inactive)	0.355	1.91 (inactive)	0.857 (inactive)	1.54
O=C1C2C=CC(C(O)c3ccc4c(c3)OCO4)N(Nc3ccc([N+](=O)[O-])cc3)C2C(=O)N1c1ccccc1 (stereo not given)	-0.81 (inactive)	-0.101	18.1 (active)	3.98 (inactive)	1.4 (inactive)	1.66 (inactive)	-0.363	-1 (inactive)	-3.31 (inactive)	-2.1
O=C1[C@H]2C=C(Br)[C@H](C[C@@H]2OCCCCCCO)[C@@]12CO2	-1.69 (inactive)	-0.101	1.53 (inactive)	0.318 (inactive)	1.2 (inactive)	0.501 (inactive)	-0.276	0.486 (inactive)	0.633 (inactive)	-0.292
O=C1OCCC=C[C@H]2OC34C=CCN(CCN5CCOCC5)C(=O)[C@H]3N(CCCCCO)C(=O)[C@@H]4C12 (stereo not given in full)	0.725 (inactive)	-0.103	2.61 (inactive)	0.535 (inactive)	2.32 (inactive)	0.305 (inactive)	-0.0483	0.855 (inactive)	0.393 (inactive)	1.85
[N-]=[N+]=NCc1ccccc1[C@@H]1OC(c2ccc(OCCCO)cc2)=N[C@]1(CCS(=O)(=O)c1ccccc1)C(=O)N1CCCCC1	0.323 (inactive)	0.522	22.8 (active)	7.3 (inactive)	1.59 (inactive)	1.06 (inactive)	0.34	0.196 (inactive)	1.19 (inactive)	2
Cc1ccc(S[C@]2(C(=O)O)CC(=O)N(C(C)C)[C@@H]2c2ccc(CO)cc2)cc1	1.99 (inactive)	-0.668	1.05 (inactive)	-0.354 (inactive)	-1.28 (inactive)	-0.951 (inactive)	2.66	0.149 (inactive)	-0.716 (inactive)	-0.877
